Experimental findings from PubChem BioAssay (NCI) are described below.

The panel holds about 83,000 compounds, 20% with a hit somewhere; the sample as a whole holds those more often.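 How to read the values: 0–100, growth inhibition (40 = 60% inhibited); 0, no net growth; -100 to 0, cell death (-40 = 40% of starting cells died; -100 = all dead).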 Unmarked numbers belong to inactive results. Calls of active or inactive are those of the source. Rule for the calls: active = growth percent below 10; inactive = the rest.

For the experiment, the system named is SN12C renal. In words: NCI-60 one-dose screen, 48 h (100 = growth as untreated, 0 = no growth, -100 = all killed). Conditions: 10 µM unless noted.
Consider `CCc1oc2ccccc2c1C(=O)c1cc(I)c(O)c(I)c1`, for which the growth is 46.4%.
The figure for `COc1cccc2nc(Nc3cccc(NC(=O)c4cc(N5CCOCC5)cc(C(F)(F)F)c4)c3)ccc12` is 57%; for `FC(F)(F)c1ccc(/C=N/Nc2nnc3n2N=C(c2ccc(Cl)cc2)CS3)cc1` it is 57.8%; for `Nc1nc2ccc([C@@H]3Nc4ccc5[nH]ncc5c4[C@H]4[C@H]5CCC(C5)[C@H]43)cc2s1` it is 11.4%.
For the compound `C/C=C(\C)C(C(=O)NC1CCCCC1)N(C(=O)C1CCc2cc(F)ccc2O1)c1ccc([N+](=O)[O-])cc1` (centres undefined), the growth was 93.4%.
For `COc1cc(C2Nc3ccccc3S2)cc(CN2CCOCC2)c1O` (centres undefined), the growth is 91.9%.
In the case of `C#CCNC(=S)N/N=C(\C)c1ccccn1`, the growth was 13.4%.
In the case of `COc1cc2nccc(Oc3ccc(NC(=O)C4(C(=O)Nc5c(F)cc(F)cc5F)CC4)cc3)c2cc1Oc1ccc(N)cn1`, the growth is 30.6%.
On to `COc1ccc2c(c1)CCCC21C(=O)Nc2ccccc21` (centres undefined), for which the growth is 101%.
Consider `CCCCCCCCCC1=NC(C)(C)CN1C(C)(C)CO`, for which the growth was 83.6%.
With `CCN(CC)CCCC(C)Nc1cnc(C(=O)Nc2cc(C)cc3cccnc23)cn1` (centres undefined), the growth is 77.9%.
Consider `C/C(CC(=O)NNc1ccc([N+](=O)[O-])cc1)=N\Nc1ccc([N+](=O)[O-])cc1`, for which the growth was 68.9%.
For `COc1ccc2c(c1)CCCC21C(=O)Nc2c(Cl)cccc21` (centres undefined), the growth was 82.6%.
Regarding `CCN(CC)CCCNc1cccc2c(C)cc(OC)nc12`, the growth was 88.4%.
In the case of `Cc1nn(-c2ccc(Cl)cc2)c(=O)n1CCN1CCOCC1`, the growth is 89.6%.
The figure for `CCN(C(=O)Nc1cccc2ccccc12)c1ccccc1` is 103%; for `CCCCCCCCCCC(C(O)c1ccccc1)N1CCCCC1` (centres undefined) it is 43.2%; for `CC1CN(CCCOC(=O)Nc2ccc(Cl)cc2)CCN1C(C)(C)C` (centres undefined) it is 113%.
The value for `Cc1ccc(/C=C/C(=N/N=C(N)N)c2ccccc2)cc1` was 34.3%; that for `O=C(Nc1ccc(Br)cc1)Nc1ccccc1Cl` was 84.7%; that for `CC1C2CCC(C2)C1COCCOCCO` (centres undefined) was 109%.
As to `O=C1Cc2c([nH]c3ccc([N+](=O)[O-])cc23)-c2ccccc2N1`, the growth is 44.1%.
For the compound `CCN(CC)CCCC(C)Nc1cnc(C(=O)Nc2ccc(Cl)c3cccnc23)cn1` (centres undefined), the growth is 31.7%.
Turning to `CC(=O)c1nn(-c2ccccc2)/c(=N\N=C\c2coc3ccc(F)cc3c2=O)s1`, the growth was 97.6%.
The figure for `Cc1c(O)c(=O)n(-c2ccccc2)n1C` is 98.2%.
Regarding `CSC(=S)N/N=C(\C)c1ccccn1`, the growth was 24.2%.
In the case of `CN1CCN(Cc2ccc(NC(=O)c3cncc(C#Cc4cnc5cccnn45)c3)cc2C(F)(F)F)CC1`, the growth was 3.05% (active).
Regarding `O=C1c2ccccc2C(=O)c2c1oc1ccc3ccccc3c21`, the growth is 83.2%.
For the compound `CN(C)c1ccc(/C=N/Nc2nnc3n2N=C(c2ccc(Cl)cc2)CS3)cc1`, the growth is 95%.
The value for `C#CC[C@@H]1C[C@]2(C)[C@H]3CC=C4[C@H]5CC(C)(C)CC[C@]5(C(=O)NCCCCN)CC[C@@]4(C)[C@]3(C)CC[C@H]2C(C)(C)[C@H]1OC(C)=O` was -51.2% (active); that for `COc1ccc(C(=O)C(CN(C)C)c2ccccc2)cc1` (centres undefined) was 31.4%.
The value for `C#CC[C@@H]1C[C@]2(C)[C@H]3CC=C4[C@H]5[C@@H](C)[C@H](C)CC[C@]5(C(=O)NCCCCCCCCN)CC[C@@]4(C)[C@]3(C)CC[C@H]2C(C)(C)[C@H]1OC(C)=O` was 76.1%.
Take `CCCCNCC(O)c1cc2c(Cl)cc(Cl)cc2c2cc(C(F)(F)F)ccc12` (centres undefined): the growth was -82.2% (active).
Consider `COc1ccc(/C(=C\c2ccc3c(c2)OCO3)C(=O)Nc2nc3ccccc3s2)cc1`, for which the growth was 98.3%.
Regarding `Nc1ccc(N(O)/C=C2\C=CC=CC2=O)cc1N`, the growth was 101%.
On to `Fc1[nH]nc2ccc([C@@H]3Nc4ccc5[nH]ncc5c4[C@H]4C5CCC(C5)[C@@H]34)cc12` (some centres undefined), for which the growth was 46.1%.
With `Cc1c(-c2ccc(-c3ccccc3F)cc2)nc2ccc(F)cc2c1C(=O)O`, the growth was 47.6%.
The value for `C=C(C)[C@@H]1CC[C@]2(C)[C@H](CC=C3[C@@H]4C[C@](C)(C(=O)N5CCN(C)CC5)CC[C@]4(C)CC[C@]32C)[C@@]1(C)CCC#N` was 75.2%; that for `CNCc1cccc2c1OCCOCCOCCC(C)S(=O)(=O)c1ccc(cc1)-c1cnc(N)c(n1)C(=O)N2` (centres undefined) was 45.9%.
